# ChEMBL document CHEMBL4296182, “CO-ADD screening of NIH NCI Diversity Set V”
# For part of these data: Results with a measured potency or affinity are listed apart.
# Experiments:
# [1] = system: Staphylococcus aureus; test: Antibacterial activity against Staphylococcus aureus MRSA ATCC 43300 (CO-ADD:GP_020); MIC in CAMBH media using NBS plates, by Resazurin F(560/590); type: functional; settings: Concentration 20 uM, ASSAY_TEST Inhibition of Bacterial Growth, detection method Resazurin, Fluorescence (ex560/em590), MEDIA CAMHB, plate type 384well, CORNING #3640, time 18 hr
# [2] = system: Acinetobacter baumannii; test: Antibacterial activity against Acinetobacter baumannii ATCC 19606 (CO-ADD:GN_034); MIC in CAMBH media using NBS plates, by Resazurin F(560/590); type: functional; settings: Concentration 20 uM, ASSAY_TEST Inhibition of Bacterial Growth, detection method Resazurin, Fluorescence (ex560/em590), MEDIA CAMHB, plate type 384well, CORNING #3640, time 18 hr
# [3] = system: Escherichia coli; test: Antibacterial activity against Escherichia coli ATCC 25922 (CO-ADD:GN_001); MIC in CAMBH media using NBS plates, by Resazurin F(560/590); type: functional; settings: Concentration 20 uM, ASSAY_TEST Inhibition of Bacterial Growth, detection method Resazurin, Fluorescence (ex560/em590), MEDIA CAMHB, plate type 384well, CORNING #3640, time 18 hr
# [4] = system: Klebsiella pneumoniae; settings: Concentration 20 uM; ASSAY_TEST Inhibition of Bacterial Growth; detection method Absorption (OD600); MEDIA CAMHB; plate type 384well; NBS; CORNING #3640; time 18 hr
# [5] = system: Candida albicans; settings: 20 µM
# [6] = system: Cryptococcus neoformans; settings: Concentration 20 uM; ASSAY_TEST Inhibition of Fungal Growth; detection method Resazurin; Absorption (OD600-OD570); plate type 384well; NBS; CORNING #3640
Compound,Inhibition [1],Inhibition [2],Inhibition [3],Inhibition [4],Inhibition [5],Inhibition [6]
N=C1OC(c2ccccc2)C(O)=C1O (stereo unspecified),0.33%,-10.5%,6.34%,8.48%,7.04%,-2.61%
NC(=O)CCC(C(=O)O)N1C(=O)c2ccc(O)cc2C1=O (stereo unspecified),8.42%,13.26%,-2.7%,12.88%,4.99%,-2.28%
CCCCCOc1ccc(N2C(=O)C(C)CNC2=S)cc1 (stereo unspecified),15.96%,8.82%,2.34%,9.59%,-1.3%,-8.51%
O[C@@H](c1cc(-c2ccc(C(F)(F)F)cc2)nc(C(F)(F)F)c1)[C@H]1CCCCN1,4.92%,7.22%,8.91%,19.18%,3.72%,-3.44%
N#Cc1c(N)nc(N)nc1Nc1ccc(Br)cc1,13.29%,-8.2%,-5.32%,20.88%,2.67%,-16.04%
CCC(=Cc1ccc(CC)cn1)CC,5.02%,-14.68%,4.35%,10.54%,0.05%,-5.56%
O=C(Nc1csnn1)c1csnn1,-7.63%,-6.51%,-0.35%,-1.22%,2.96%,1.57%
CCCCCn1cnc2c(S)nc(N)nc21,4.88%,-14.99%,12.21%,5.23%,1.29%,-16.43%
Clc1ccccc1-c1nc(-c2ccncc2)no1 [PIFEXOLE],2.18%,-11.63%,7%,9.18%,12.7%,-16.63%
C=CCOc1ccnc(-c2ccccc2)n1,-3.88%,-11.54%,5%,9.63%,1.14%,-7.2%
Cc1ccc(NC(=O)NNC(=O)CSC2CCc3ccccc32)c(C)c1 (stereo unspecified),19.06%,5.57%,0.84%,5.08%,2.67%,-10.98%
COC(=O)c1cncc(C)c1,18.5%,-13.2%,14.23%,15.45%,0.39%,-1.27%
CCOC(=O)N1CCc2cc(OC)c(OC)c3c2c1cc1cc(OC)c(OC)cc13,-2.61%,-15.62%,19.24%,9.85%,5.76%,-3.38%
Cc1cccc(N2CCN(CC(O)COc3ccc(Cl)cc3)CC2)c1 (stereo unspecified),13.02%,4.97%,5.23%,7.2%,0.39%,-12.55%
CCOc1ccc(Nc2c3ccccc3nc3ccccc23)cc1,-9%,-1.21%,-17.49%,0.35%,-0.79%,-2.93%
O=C(/C=C/C(=O)N1CCc2ccccc2C1)N1CCc2ccccc2C1,0.65%,-9.4%,-3.52%,3.56%,7.97%,-10.59%
CCOC(=O)N1C/C(=C\c2ccccc2)C(=O)/C(=C/c2ccccc2)C1,10.93%,7.26%,0.16%,12.83%,6.37%,-7.05%
CC1CN(CCN2CC(C)N(C=O)CC2C)C(C)CN1C=O (stereo unspecified),-7.66%,-6.52%,-13.71%,5.89%,1.99%,25.73%
c1ccc(-c2nnc3oc(-c4cccs4)nn23)cc1,-2.52%,-16.04%,4.88%,16.29%,19.4%,28.69%
CC1OC1c1ccc(-c2ccc(C3OC3C)cc2)cc1 (stereo unspecified),3.27%,-0.69%,9.33%,23.63%,7.55%,-6.65%
O=C(Nc1ccc(Br)cc1)Nc1ccccc1Cl,14.34%,-1.5%,10.13%,5.62%,1.52%,-9.14%
N#CC1=C(Nc2ccccc2Cl)SC(c2ccncc2)NC1=O (stereo unspecified),-1.66%,6.04%,-3.11%,12.56%,4.49%,-0.15%
Oc1nc(S)ncc1Oc1ccc(Cl)cc1Cl,8.02%,11.12%,2.19%,10.84%,6.27%,-6.95%

Compound,Inhibition [1],Inhibition [2],Inhibition [3],Inhibition [4],Inhibition [5],Inhibition [6]
O=C(O)c1cc2cc(OCc3ccccc3)ccc2[nH]1,6.76%,10.19%,8.06%,12.38%,9.61%,-8.34%
NS(=O)(=O)c1ccc(NC2(C(=O)O)CCCC2)cc1,11.74%,13.36%,-10.3%,11.38%,4.41%,18.42%
O=C(O)/C(Cc1c[nH]nn1)=N\O,-3.12%,-10.75%,6.44%,7.49%,2.24%,-5.01%
NC1=NC(Nc2ccccc2)=NC(c2ccccc2)N1 (stereo unspecified),10.62%,4%,5.99%,5.54%,6.21%,-14.92%
Cc1ccc(Cl)cc1NC(=O)N(C)CCO,-6.32%,12.85%,-9.79%,13.54%,6.98%,-5.5%
CCOC(=O)c1cc(OCC)c2c(ccc3ccccc32)n1,-12.94%,1.72%,-4.9%,7.15%,2.28%,-11.11%
CCCCn1c(OC(=S)N(CC)CC)cc(C)nc1=S,3.12%,15.13%,-6.8%,13.25%,7.15%,-2.34%
O=c1c2ccccc2ncn1-c1ccc(Cl)cc1,11.71%,-18.47%,12.96%,4.73%,3.91%,-12.39%
O=C(COc1ccc([N+](=O)[O-])cc1Cl)N1CCOCC1,2.54%,4.52%,6.72%,6.01%,-1.21%,-16.6%
NC(=O)NC(=O)c1nccnc1C(=O)O,4.42%,-16.67%,10.6%,1.89%,0.76%,-7.91%
CC12CCC(C(NC(=S)NN)C1=O)C2(C)C (stereo unspecified),2.53%,-10.15%,7.86%,9.19%,1.53%,-9.53%
CC(C)(NC(=O)c1cc(Cl)c2ccccc2c1O)C(=O)O,9.7%,5.56%,13.46%,19.28%,5.1%,0.69%
CC(C)NCC1CCc2cc(CO)c([N+](=O)[O-])cc2N1 (stereo unspecified) [OXAMNIQUINE],9.47%,-13.41%,4.95%,3.1%,2.55%,-8.23%
CC(=O)NCC1(O)CCCC(C)C1 (stereo unspecified),7.69%,-13.88%,5.11%,9.82%,1.28%,-5.78%
CN(C)CC1C2CCC(C2)C1O (stereo unspecified),7.18%,-12.67%,8.84%,23.62%,0.82%,-7.67%
O=C(c1cccnc1)N1CCN(c2ccccc2Cl)CC1,7.8%,-13.63%,10.26%,11.81%,2.66%,-13.57%
Nc1ccc(/C=C/c2ccc3ncccc3c2)cc1,-2.75%,-9.02%,3.29%,1.77%,2.51%,-10.25%
FC(F)(F)c1nc2nc(Cl)c(Cl)nc2n1CCCN1CCOCC1,14.57%,9.11%,-16.14%,4.93%,5.42%,38.81%
CSc1nsc(NN)n1,4.83%,-22.35%,5.94%,8.53%,8.71%,-11.9%
C#CCSc1nnnn1-c1ccc(Br)c(C)c1,21.42%,5.77%,6.7%,10.23%,1.42%,-16.38%
O=C(Nc1ccc(Cl)cc1)Nc1cccc2nsnc12,6.14%,9.14%,-11.2%,5.1%,11.3%,-2.68%
CCOC(=O)C(C#N)C(=N)C1C(=O)OC2CCCCC21 (stereo unspecified),5.44%,-19.8%,15.65%,4.77%,-2.13%,-12.86%
O=C(C(=O)c1cccnc1)c1cccnc1,7.87%,-9.17%,12.61%,6.86%,-0.57%,-3.14%
